m-calpain inh – blocks pig calpain II enzyme activity. purified calpain II, fluorogenic peptide substrate, 30 min. inhibition, % at 16 µM. 220,000 tested, 0.37% active;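 active = inhibition above about 50%, limit read from the data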
L major viab – reduces viability of Leishmania major promastigotes; resazurin fluorescence viability; inhibition, % at 10 µM; 200,000 tested, 9% active; in the data active = inhibition above about 50%;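 note: promastigotes grown with compound for 44 hours at 28 °C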
Cl transport mod – KCC2 (human) Cl- transport modulation. KCC2 cells, thallium flux FluoZin-2 fluorescence. Q9H2X9. 190,000 tested, 2.2% active. B-score of Tl+ flux slope (higher = more flux/activation; lower = inhibition) at 10 µM;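 active = thallium flux slope and its plate-corrected score both differing from the plate sample mean at a set confidence after two filtering rounds, in either direction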;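 note: slope of fluorescence scaled to starting intensity during 10 to 20 s after thallium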
ROMK mod – human ROMK K+ channel modulation, primary screen; P48048; 130,000 tested, 2% active; B-score at 10 µM; Tet-inducible ROMK, thallium flux fluorescence; actives lie on both sides; AID 1918;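 active = signal ratio slope over the read window, or its plate-corrected B-score, at least 3 SD from the plate mean, either direction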;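 note: B-score of the F/F0 ratio slope over 7 to 12 s after thallium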
WT yeast gro inh – growth inhibition of WT yeast, mitochondrial fusion screen; mitochondrial fusion phenotypic screen, WT strain; inhibition, % at 10 µM; 190,000 tested, 2.1% active; AID 1362; in the data active = inhibition above about 58%; tested in S. cerevisiae
L major 1uM – L. major promastigote growth inhibition, 1 uM repeat. shares compounds with L major viab. resazurin fluorescence, 48 h. inhibition, % at 1 µM. 1,100 tested, 13% active;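 active = inhibition above about 50% in both repeat tests, limit read from the data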
A number is an active result; – = inactive; · = not tested or not shown. Sampled rows, rich in hits. Any-hit rate of the full collection: about 12%.

SMILES	m-calpain inh	L major viab	Cl transport mod	ROMK mod	WT yeast gro inh	L major 1uM
C=CCSc1nnc2c(n1)[nH]c1c(C)cccc12	–	61	·	·	–	–
Cc1nc(-c2cn[nH]c2)c2cc(C)oc2n1	–	62	–	–	–	–
COc1cc(C(=O)Nc2ccc(N3CCOCC3)cc2)ccc1OCc1c(C)noc1C	–	–	–	·	–	·
c1ccc(Cn2nc(-c3ccccc3)nc2-c2ccccc2)cc1	–	94	–	–	–	–
CC1CCN(CC(=O)Nc2ccc(S(=O)(=O)NC3CC3)cc2)CC1	–	·	·	·	·	·
Cc1cc2nc(SCCOC(=O)Nc3ccccc3)nc(C)c2cc1C	–	66	–	·	–	–
CC(=O)Nc1ccc(-c2csc(NC(=O)C3CCN(S(=O)(=O)c4cccs4)CC3)n2)cc1	–	70.1	–	·	–	–
CCOC(=O)C1CCCN(C(=O)c2sc3nc(C)nc(N(CC)CC)c3c2C)C1 (configuration not stated)	–	–	–	·	–	·
CCOC(=O)Nc1ccc2c(c1)Nc1ccccc1S2	–	67	·	–	–	–
Cc1[nH]c2ccccc2c1/C=C/c1cc[n+](C)cc1	–	65	–	·	–	–
Cc1ccc(C(=O)COC(=O)CNS(=O)(=O)c2ccccc2)cc1[N+](=O)[O-]	–	–	–	·	–	·
CCn1c(N2CCN(S(=O)(=O)c3ccc(Cl)cc3)CC2)nc2ccccc21	–	81	–	–	–	–
COc1cccc(C(=O)N2CCN(C(=O)c3cccc(F)c3)CC2)c1	–	–	–	·	–	·
COc1cccc(C(=O)NC2CCN(C(=O)N3c4ccccc4Sc4ccccc43)CC2)c1	–	71	·	·	–	–
Nc1ncnc(Nc2ccc(S(N)(=O)=O)cc2)n1	–	·	–	·	·	·
COc1ccc2c3c(cccc13)NN=C2C	·	101	–	–	·	98
Cc1cc(C)n(-c2nc3ccccc3c(=O)n2OCC(=O)OCc2ccccc2)n1	–	92	–	–	–	–
COCCCNCCCCOc1ccc(Br)cc1Cl	–	98	–	–	–	76
O=C(NNC(=O)C1[C@H]2CCCC[C@@H]12)Nc1cccc2ccccc12 (some centres not stated)	–	·	–	·	·	·
C=CCC(=O)OCC(=O)Nc1ccc(Cl)cn1	–	–	–	–	–	·
CC(C)NC(=O)c1ccccc1NC(=O)CN(c1ccc2c(c1)OCO2)S(C)(=O)=O	–	–	–	·	–	·
Cc1cc(C)c(/C=N/n2c(C)cc(C)c(C#N)c2=O)c(C)c1	–	73	–	–	–	–
CCOc1ccc(C(=O)NC(=S)Nc2ccccc2OC)cc1[N+](=O)[O-]	–	–	–	·	–	·
O=c1[nH]c(Cc2ccc(F)cc2)nc2scc(-c3ccc(F)cc3)c12	–	–	–	·	–	·
CN(C)c1ccnc(-n2cccc2/C=N/OCc2ccccc2)c1C#N	–	–	–	–	–	·
SMILES	m-calpain inh	L major viab	Cl transport mod	ROMK mod	WT yeast gro inh	L major 1uM
c1ccc2c(c1)c1ccccc1n1c(-c3ccc4c(c3)OCO4)nnc21	–	–	·	·	–	·
CCCC(c1nnnn1Cc1ccc(F)cc1)N1CCN(C)CC1 (configuration not stated)	–	–	–	–	–	·
CC(=O)C1=NN(c2ccccc2)C(c2cccs2)N1c1ccc(N(C)C)cc1 (configuration not stated)	–	96	–	·	·	–
CC(C)c1nccn1S(=O)(=O)c1cccc([N+](=O)[O-])c1	–	52	–	–	–	–
COC(=O)c1ccc(C(=O)OC)c(NC2=NS(=O)(=O)c3ccccc32)c1	–	–	–	–	–	·
FC(F)C(F)(F)c1cc(-c2ccc(Cl)cc2)n[nH]1	–	·	–	·	·	·
Cc1cc(NC(=O)CSc2nc(C3CCCCC3)nc3ccccc23)no1	–	–	–	·	–	·
CC(C)CN(C)C(=O)CCc1nnc(Cc2cccc(C(F)(F)F)c2)o1	–	–	–	–	–	·
ON(Cc1c(F)cccc1Cl)Cc1c(F)cccc1Cl	–	·	–	–	·	·
Cc1nc(C)c(C(=O)NCCC(c2ccccc2)c2ccccc2)o1	–	–	–	–	–	·
CCOc1ncccc1C(=O)OCc1c(Cl)cccc1Cl	–	–	–	–	–	·
COc1ccc(OC(C)c2nnc(N)s2)cc1 (configuration not stated)	–	–	–	–	–	·
O=S(=O)(c1ccc(S(=O)(=O)N2CCCN(Cc3ccccc3)C2)cc1)N1CCCCCC1	–	76	–	·	–	–
O=C(CN1CCc2ccccc2C1)N1CCN(S(=O)(=O)c2ccccc2)CC1	–	90	·	·	–	–
COc1ccc(-c2csc(C3=C(O)CN(Cc4ccc(S(N)(=O)=O)cc4)C3=N)n2)cc1OC	–	–	·	–	–	·
N=c1c2c(n(Cc3ccccc3)c3c1CCC3)CCC2	–	99.6	·	·	71.1	94.4
Cc1nn(-c2ccccc2)c(Cl)c1C1C(C#N)=C(N)OC2=C1C(=O)CC(C)(C)C2 (configuration not stated)	–	–	·	–	–	·
Cc1ccccc1C(=O)Nc1ccc2nc3n(c(=O)c2c1)CCC3	–	–	–	·	–	·
Cc1sc2nc(C3CCCCC3)nc(SCC(=O)N3CC(=O)Nc4ccccc43)c2c1C	–	–	·	·	–	·
NC(=O)C1CCN(C2CC(=O)N(Cc3ccc(N4CCCC4=O)cc3)C2=O)CC1 (configuration not stated)	–	–	·	·	–	·
[O-][N+]1=c2ccc(Nc3ccccc3)cc2=NC12CCCCC2	–	100	–	–	–	66
CCOc1ccc(-n2c(SCC(N)=O)nc3c([nH]c4ccccc43)c2=O)cc1	–	68	–	·	–	–
CC(SCC(=O)NC12CC3CC(CC(C3)C1)C2)C(=O)O (configuration not stated)	–	56	–	–	–	–
N#C/C(=C\c1ccccc1[N+](=O)[O-])C(=O)NCc1ccccc1	–	·	–	·	·	·
CCN(CC)c1ccc(S(=O)(=O)N2CCOCC2)cc1NC(=O)CN1CCc2ccccc2C1	–	–	–	–	–	·
SMILES	m-calpain inh	L major viab	Cl transport mod	ROMK mod	WT yeast gro inh	L major 1uM
CCn1c2ccccc2c2cc(/C=N/n3cnnc3)ccc21	–	–	–	·	–	·
CCN(CC)C(=O)N1CCc2ccccc2C1CN1C(=O)c2ccccc2C1=O (configuration not stated)	·	–	–	–	·	·
Cc1cccc(COCC(CC(C)C)N2CCN(C(=O)c3ccc(C(C)(C)C)cc3)CCC2=O)c1 (configuration not stated)	–	57.5	–	–	83.7	–
CCc1c(C)sc(NC(=O)c2ccco2)c1C(=O)N1CCOCC1	–	–	·	–	–	·
CCCCCCCCn1cnc2c(N)c(C)c(C)cc21	–	91	·	·	59	–
CC1=Nc2cccc3cccc(c23)N1C	–	85	–	–	–	–
CCN(CC)C(=S)SSC(=S)N(CC)CC	–	100	–	·	–	98
O=c1cc2[nH]c3ccccc3c(=O)n2nc1-c1ccccc1	–	–	–	–	–	·
CCCCCN(C(=O)CN(C)Cc1ccc(OC)cc1OC)c1c(N)n(CCCC)c(=O)[nH]c1=O	–	–	–	–	–	·
Cc1ccc(C(=O)OCC(=O)c2ccc(Cl)s2)s1	–	92	–	·	–	–
Cn1c(-c2ccc(-c3ccccc3)cc2)c[nH]c1=S	–	57	–	·	–	–
Fc1ccccc1Sc1ccccc1CNC1=NCCN1	–	99	–	–	80	–
Cc1ccc(C2N3CC4([N+](=O)[O-])CN2CC([N+](=O)[O-])(C3)C4(C)C)cc1 (configuration not stated)	–	65	–	–	–	–

Assay outcomes as filed in PubChem.
